Sampled rows, rich in hits. Any-hit rate of the full collection: about 4.1%.
CSC inhib: cancer stem cell viability inhibitors, primary screen, luminescence | cancer stem cell-like cells viability | inhibition, % at 7.5 µM | hit rate 1.1% among 300,000; in the data active = inhibition above about 75%; inconclusive = no clear call, values can overlap the other calls; tested in HMLE shEcad cells
A1 inh: caspase 3/7 activation in MEF A1-2A-BIM cells, primary screen, A1 inhibitor project, cell-based, luminescence, HTS. Caspase-Glo 3/7 luminescence, 3 h; percent of clofoctol response, vehicle zero. caspase activation, % (no concentration beside the values). hit rate 0.066% among 330,000;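 active = over half of replicate activation scores above 10%, or exactly half above 10 with the replicate mean above 10; inconclusive = replicate mean below 10 yet half the replicates above 10; inactive = over half of replicates below 10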
Beta cell apopt: inhibitors of cytokine-induced beta cell apoptosis, primary screen, luminescence. protection from apoptosis, % (test concentration not listed). hit rate 0.8% among 300,000. INS-1E cytokine-induced death, ATP luminescence, 48 h; percent of positive-control rescue, neutral wells zero. AID 435005, 2010;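 active = Every replicate reaches about 75%, or at least half do and their mean reaches it too, limit read from the data; inconclusive = At least half of replicates reach the limit but their mean does not; inactive = Under half of replicates reach the limit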;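 also: 0% = cytokine-treated negative control wells and 100% = positive control rescue; higher means more ATP so stronger rescue from cytokine killing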
aSyn 5UTR inh: MLPCN primary screen, SNCA 5' untranslated region; AID 1813, 2009; hit rate 0.82% among 300,000; alpha-synuclein 5'UTR reporter, inhibitor activity; inhibition, % (tested at 7.5 µM); in the data active = inhibition above about 60%; inconclusive = no clear call, values can overlap the other calls;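 also: H4 neuroglioblastoma cells stably carrying SNCA 5'UTR luciferase fusion; 0% = DMSO wells and 100% = positive control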
Mdm2-MdmX inh: inhibitors of human Mdm2-MdmX association, primary screen, cell-based, luminescence, split luciferase, SaOS-2, uHTS | inhibition, % at 8 µM | hit rate 3% among 330,000 | Protein Mdm4 (Homo sapiens) + E3 ubiquitin-protein ligase Mdm2 (Homo sapiens), … | SaOS-2 split-luciferase Mdm2/MdmX complementation;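 active = inhibition of at least 50% at 8 µM in the primary screen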
Mdm2 MdmX conf: Mdm2-MdmX complex disruptors, retested hits, confirmation, luminescence, single concentration; shares compounds with Mdm2-MdmX inh; Mdm2-MdmX binding, luminescent assay; inhibition, % at 8 µM; hit rate 55% among 10,000; AID 489028, 2010; in the data active = inhibition above about 40%
Full FLuc ctr: full-length luciferase signal inhibition, confirmation, counter-screen for Mdm2/MdmX interaction inhibitor project, cell-based, single concentration, SaOS-2; shares compounds with Mdm2-MdmX inh; SaOS-2 full-length luciferase counterscreen, luminescence; inhibition, % at 8 µM; hit rate 77% among 6,200;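 active = mean inhibition at 8 µM reaching about 37%, which flags the compound as non-specific, limit read from the data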;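 also: p53-null SaOS-2 cells with luciferase driven by a doxycycline-inducible promoter; compound on cells about two nights before reading with doxycycline added after day one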
Starred values were filed as active, the others as inactive; ? = inconclusive; · = no result given.

SMILES	CSC inhib	A1 inh	Beta cell apopt	aSyn 5UTR inh	Mdm2-MdmX inh	Mdm2 MdmX conf	Full FLuc ctr
Cc1cccc(-n2ncc3c(N(CCO)CCO)ncnc32)c1	-3	0	·	-106	-20	·	·
O=C(NC1CCCCC1)c1sc(=S)n2c1[nH]c(=O)c1ccccc12	55	1	2	0	70*	21	·
CCc1cc(SC#N)cc(C)c1NC(=O)CCl	56	1	99*	-23	81*	41*	55*
CC(C)(C)OC(=O)[C@H](Cc1ccccc1)NC(=O)c1[nH]cnc1C(=O)Nc1cccc(Cl)c1	97*	-3	22	14	70*	23	·
COc1ccccc1Nc1nc2ccc(C)cc2n2cnnc12	-16	-1	-8	-25	16	·	·
O=C(NC(c1ccccc1)c1cc(Cl)c2cccnc2c1O)c1cccnc1 (centres undefined)	102*	0	81*	100*	83*	89*	10
O=C(NC(NC(=S)Nc1ccccc1)C(Cl)(Cl)Cl)c1cccc(Cl)c1 (centres undefined)	89*	-1	95*	-5	93*	46*	66*
Cc1ccn2c(Nc3ccccc3C)c(-c3ccccn3)nc2c1	58	1	94*	45	85*	52*	32
Oc1c(CN2CCCCC2)cc(COCc2ccccc2)c2cccnc12	0	0	39	92*	52*	49*	44*
Cc1ccc(CNC(=O)c2ccc3c(=O)c(O)c(-c4ccc(C)cc4)[nH]c3c2)cc1	42	-1	30	94*	58*	55*	29
Cc1ccc(C)c(C(=O)CN2C(=O)c3ccccc3S2(=O)=O)c1	-5	-1	-5	42	68*	60*	100*
Cc1ccc(NC(=O)CNc2ccccc2N2CCCC2=O)cc1S(=O)(=O)N1CCCCC1	·	1	0	·	17	·	·
COc1ccc(NC(=O)c2ccc3c(c2)NC(=O)CS3)cc1S(=O)(=O)Nc1ccc(Br)cc1	80*	-1	10	12	69*	77*	44*
Cc1cc(/C=c2\sc3nc4ccccc4n3c2=O)c(C)n1-c1ccc(C(=O)O)cc1	·	·	·	-62	·	·	·
O=[N+]([O-])c1ccc(Oc2cc(NC3CCCCCCC3)c([N+](=O)[O-])cc2[N+](=O)[O-])cc1	-12	1	11	14	33	·	·
O=C(CC1NCCc2ccccc21)Nc1ccccc1 (centres undefined)	-12	1	-1	-26	-24	·	·
Cc1nc(NCc2ccc3c(c2)OCO3)c2nnn(Cc3ccccc3)c2n1	-2	-1	36	30	77*	38	67*
Cc1ccc(S(=O)(=O)Nc2cc(C(C(=O)OC(C)C)C(=O)C(F)(F)F)c(O)c3ccccc23)c(C)c1 (centres undefined)	24	0	40	-30	19	·	·
COc1ccc(CCNC(=O)c2nnn(-c3ccc4c(c3)OCCO4)c2N)cc1OC	-11	1	1	27	80*	79*	38*
CCCNC(=O)C(Cc1ccc(F)cc1)NC(=O)c1ccccc1 (centres undefined)	1	1	-3	·	14	·	·
CCN(CC)c1ccc(/C=N/NC(=O)CNC(=O)C2COc3ccccc3O2)c(O)c1 (centres undefined)	4	0	99*	55	77*	76*	22
Oc1ccc(Cl)cc1-c1cc(-c2cccc(Br)c2)n[nH]1	90*	0	18	-37	62*	33	·
Cc1nn(CCCC(=O)Nc2cc(Oc3ccc(F)cc3)cc([N+](=O)[O-])c2)c(C)c1[N+](=O)[O-]	47	0	7	13	44	·	·
CC(C)OCCCn1c(SCC(=O)Nc2ccccc2C(F)(F)F)nc2nccnc2c1=O	-10	-2	-5	15	17	·	·
Cc1cc(Nc2ccc([N+](=O)[O-])cc2)c2ccccc2n1	-1	0	41	-1	93*	70*	55*
SMILES	CSC inhib	A1 inh	Beta cell apopt	aSyn 5UTR inh	Mdm2-MdmX inh	Mdm2 MdmX conf	Full FLuc ctr
CCN(CC(=O)Nc1ccc(OC)cc1)C(=O)c1cc(-c2cccs2)nn1-c1ccccc1	22	0	4	13	60*	55*	90*
CC(C)(C)OC(=O)C[C@@H]1C/C=C\C[C@H](CC(=O)N[C@@H](CO)Cc2ccccc2)C(=O)N[C@H](C(C)(C)C)COC1=O	-3	0	-5	·	-8	·	·
Cc1ccc(C(=O)c2c3ccc(C(F)(F)F)cc3[n+]([O-])n2CCCN)cc1	-12	0	2	-12	-9	·	·
c1ccc(-c2cccc(-c3ccccn3)n2)nc1	107*	0	82*	77*	66*	79*	18
O=C(Nc1ccc2c(c1)OCO2)c1cc(-c2ccc(O)cc2)on1	101*	-3	·	-158	84*	-25	·
O=C(CCC(=O)Nc1ccc(Br)cc1)N/N=C/c1ccccc1O	33	0	56	54	67*	68*	48*
C(=N\Nc1nc(Nc2ccccc2)nc(Nc2ccccc2)n1)/c1ccncc1	15	0	-5	-3	29	·	·
COc1ccc(OCC(=O)NC2CCSc3ccccc32)cc1 (centres undefined)	·	1	-5	·	14	·	·
C[C@H](CO)N1C[C@H](C)[C@@H](CN(C)S(C)(=O)=O)Oc2ccc(NC(=O)Nc3ccc(C(F)(F)F)cc3)cc2C1=O	·	-1	-8	·	-13	·	·
O=C(c1cc(C2CC2)nn1-c1ccccc1)N1CCN(c2ccc(O)cc2)CC1	·	·	·	·	-19	·	·
O=C1C=C(NCc2ccccc2)c2ccccc2C1=O	·	·	·	23	·	·	·
O=C(CN1C(=O)c2ccccc2S1(=O)=O)c1ccc(O)c(O)c1	-4	-1	2	64*	56*	55*	74*
CC(=O)c1c(C)[nH]c(C(=O)OCc2nnc(-c3ccc([N+](=O)[O-])cc3)o2)c1C	3	-1	-8	·	53*	26	·
COC(=O)COc1ccc(/C=C2/SC(=O)N(CC(=O)N3CCCC3)C2=O)cc1Br	-15	-1	·	-1	56*	11	·
CN(N)c1nc(-c2ccccc2)cc(-c2ccccc2)n1	19	0	6	4	-15	·	·
Fc1ccc(-n2nnnc2-c2cnc(-c3cccs3)nc2C(F)(F)F)cc1	22	1	26	8	56*	44*	59*
CC(CCc1ccccc1)NC(=O)/C=C/c1ccc(F)cc1 (centres undefined)	-6	-1	0	-3	10	·	·
CCn1cc([N+](=O)[O-])c(C(=O)Nc2ccc(Cn3nc(C)cc3C)cc2)n1	-4	1	-3	7	1	·	·
CSc1ncnc2c1cnn2-c1ccc(C)cc1C	2	0	0	-37	3	·	·

Bioassay records deposited in PubChem BioAssay by several laboratories.
